# A number with no mark means an inactive call. The list shows a part of the results. Active and inactive are the calls of the source.
# What was measured:
# [1] = parental CHO-K1 cell activation, no KCNQ2 – FluxOR thallium flux, duplicate, counter-screen for KCNQ2 potentiator project, confirmation (AID 2282;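 active = signal rise of at least 3 SD above the untreated control mean, in both duplicate wells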;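 note: counter screen of KCNQ2 potentiator hits so any rise reflects channel-independent effects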); settings: parental CHO-K1 cells, FluxOR thallium flux fluorescence; at 10 µM; stronger effect = higher value; zero = vehicle mean+3SD, 100% = vehicle-minus-blank window
# [2] = target: Potassium voltage-gated channel subfamily KQT member 1 (Homo sapiens) (UniProt P51787); test: KCNQ1 activation in stable CHO cells – cell-based, FluxOR thallium flux, selectivity assay for KCNQ2 potentiator project, confirmation (AID 2283;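 active = fluorescence ratio rise of at least 3 SD of vehicle wells above their mean, in both replicate wells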;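 note: 0% = vehicle mean plus 3 SD and 100% = vehicle minus unstimulated blank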); settings: FluxOR thallium flux fluorescence, at 10 µM, stronger effect = higher value, beyond 3SD, as % of vehicle-control signal
# Chain of Potassium voltage-gated channel subfamily KQT member 1 (Homo sapiens) (P51787 whole entry, looked up): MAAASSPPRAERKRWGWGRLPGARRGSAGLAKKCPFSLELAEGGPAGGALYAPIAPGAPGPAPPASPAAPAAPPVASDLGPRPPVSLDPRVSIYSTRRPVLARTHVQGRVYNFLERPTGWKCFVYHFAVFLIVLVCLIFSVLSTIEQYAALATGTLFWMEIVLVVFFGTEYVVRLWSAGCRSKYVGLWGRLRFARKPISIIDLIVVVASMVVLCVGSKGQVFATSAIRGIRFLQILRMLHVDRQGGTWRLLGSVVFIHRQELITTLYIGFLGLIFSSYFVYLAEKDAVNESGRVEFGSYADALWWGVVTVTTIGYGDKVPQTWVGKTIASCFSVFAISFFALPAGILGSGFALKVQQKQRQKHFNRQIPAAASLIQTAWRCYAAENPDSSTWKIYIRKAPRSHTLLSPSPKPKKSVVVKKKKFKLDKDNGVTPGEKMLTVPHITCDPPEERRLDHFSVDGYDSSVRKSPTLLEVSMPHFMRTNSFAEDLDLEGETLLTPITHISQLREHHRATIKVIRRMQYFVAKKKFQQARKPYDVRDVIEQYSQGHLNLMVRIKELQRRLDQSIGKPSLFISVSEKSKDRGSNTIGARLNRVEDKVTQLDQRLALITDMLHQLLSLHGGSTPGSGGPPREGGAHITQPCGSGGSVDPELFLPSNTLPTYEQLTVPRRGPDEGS
# [3] = target: Potassium voltage-gated channel subfamily KQT member 2 (Rattus norvegicus) (UniProt O88943); test: KCNQ2 potassium channel activity enhancers – cell-based, CHO, FluxOR thallium flux, duplicate, confirmation (AID 2287;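 active = fluorescence ratio rising 3 SD or more over the vehicle control mean in both replicates, plus primary screen hit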;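 note: peak minus minimum thallium fluorescence divided by baseline after K/Tl stimulus; 0% = vehicle mean plus 3 SD and 100% = vehicle minus unstimulated blank difference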); settings: CHO-KCNQ2 cells, FluxOR thallium flux fluorescence; at 10 µM; stronger effect = higher value
# [4] = target: Inward rectifier potassium channel 2 (Mus musculus) (UniProt P35561); test: PubChem AID 2345; settings: HEK293 Kir2.1, FluxOR thallium flux fluorescence; at 10 µM; stronger effect = higher value;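 note: 0% = vehicle mean plus 3 SD and 100% = vehicle minus no-stimulus blank window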
# Chain of Inward rectifier potassium channel 2 (Mus musculus) (P35561 whole entry, looked up): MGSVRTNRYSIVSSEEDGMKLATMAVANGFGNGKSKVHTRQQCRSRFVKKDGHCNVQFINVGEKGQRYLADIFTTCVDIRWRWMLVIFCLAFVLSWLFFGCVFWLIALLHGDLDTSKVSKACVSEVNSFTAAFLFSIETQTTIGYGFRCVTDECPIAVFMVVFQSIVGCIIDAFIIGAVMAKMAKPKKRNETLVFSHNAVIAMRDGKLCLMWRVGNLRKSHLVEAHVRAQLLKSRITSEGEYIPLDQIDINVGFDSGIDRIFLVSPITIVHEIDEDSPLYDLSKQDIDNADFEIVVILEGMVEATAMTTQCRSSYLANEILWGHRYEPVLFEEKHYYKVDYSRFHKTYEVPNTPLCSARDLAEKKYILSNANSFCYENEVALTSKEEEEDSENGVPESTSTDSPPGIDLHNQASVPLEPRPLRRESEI
# [5] = target: Potassium voltage-gated channel subfamily KQT member 2 (Rattus norvegicus) (UniProt O88943); test: W236L mutant KCNQ2 current enhancers – cell-based, rat KCNQ2 W236L, CHO, automated patch clamp, mechanism study for KCNQ2 potentiator project (AID 2558;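 active = current increase at least 3 SD of the untreated controls above them in both duplicate recordings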); settings: at 25 µM
# [6] = nonspecific flux increase, KCNQ1-free cells – parental CHO cells, counter-screen for KCNQ1 potentiator project (AID 493006;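 active = duplicate-averaged activation above buffer control mean plus 5 SD of those controls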;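 for activation: fluorescence ratio of max minus min over baseline after K+ and Tl+ depolarization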); settings: parental CHO-K1 cells, FluxOR thallium flux, at 10 µM; stronger effect = higher value
# [7] = target: Potassium voltage-gated channel subfamily KQT member 1 (Homo sapiens) (UniProt P51787); test: enhancement of KCNQ1 channel thallium flux – FluxOR thallium flux, CHO cells, duplicates, confirmation (AID 493007;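 active = potentiation averaged over duplicate wells exceeding buffer-only control mean by more than 3 SD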;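 for outcome: cells depolarized by a potassium plus thallium sulfate stimulus after compound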;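 for potentiation: 0% = buffer-only wells and 100% = R-L3 activator control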); settings: KCNQ1 cell line, FluxOR thallium flux fluorescence, at 10 µM; stronger effect = higher value, % of reference activator effect, buffer zero
# [8] = target: Potassium voltage-gated channel subfamily KQT member 2 (Rattus norvegicus) (UniProt O88943); test: KCNQ2 thallium flux enhancement – KCNQ2-CHO-K1 cells, selectivity assay for KCNQ1 potentiator project (AID 493009;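 active = mean duplicate potentiation above the buffer control mean plus 5 SD of buffer wells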;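 note: assay conditions were tuned for KCNQ1 rather than KCNQ2 modulators; signal is max minus min fluorescence divided by baseline after thallium stimulus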); settings: FluxOR thallium flux fluorescence, at 10 µM; stronger effect = higher value, scaled: buffer 0, activator control 100
# [9] = target: Potassium voltage-gated channel subfamily KQT member 1 (Homo sapiens) (UniProt P51787); test: KCNQ1 activators by electrophysiology – IonWorks patch clamp, KCNQ1-CHO cells, orthogonal assay for KCNQ1 potentiator project, confirmation (AID 493184;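 active = current rise at least 3 SD above the untreated control mean in each of two repeat wells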); settings: automated patch clamp current, at 10 µM
# [10] = target: Voltage-gated inwardly rectifying potassium channel KCNH2 (Homo sapiens) (UniProt Q12809); test: hERG block by Kir2.1 inhibitor candidates – cell-based, thallium flux, counter-screen for Kir2.1 inhibitor project (AID 2236; call rule not given here;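 note: host cells are CHO cells stably expressing hERG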); settings: hERG-expressing cells, at 10 µM, stronger effect = higher value
# Chain of Voltage-gated inwardly rectifying potassium channel KCNH2 (Homo sapiens) (Q12809 whole entry, looked up): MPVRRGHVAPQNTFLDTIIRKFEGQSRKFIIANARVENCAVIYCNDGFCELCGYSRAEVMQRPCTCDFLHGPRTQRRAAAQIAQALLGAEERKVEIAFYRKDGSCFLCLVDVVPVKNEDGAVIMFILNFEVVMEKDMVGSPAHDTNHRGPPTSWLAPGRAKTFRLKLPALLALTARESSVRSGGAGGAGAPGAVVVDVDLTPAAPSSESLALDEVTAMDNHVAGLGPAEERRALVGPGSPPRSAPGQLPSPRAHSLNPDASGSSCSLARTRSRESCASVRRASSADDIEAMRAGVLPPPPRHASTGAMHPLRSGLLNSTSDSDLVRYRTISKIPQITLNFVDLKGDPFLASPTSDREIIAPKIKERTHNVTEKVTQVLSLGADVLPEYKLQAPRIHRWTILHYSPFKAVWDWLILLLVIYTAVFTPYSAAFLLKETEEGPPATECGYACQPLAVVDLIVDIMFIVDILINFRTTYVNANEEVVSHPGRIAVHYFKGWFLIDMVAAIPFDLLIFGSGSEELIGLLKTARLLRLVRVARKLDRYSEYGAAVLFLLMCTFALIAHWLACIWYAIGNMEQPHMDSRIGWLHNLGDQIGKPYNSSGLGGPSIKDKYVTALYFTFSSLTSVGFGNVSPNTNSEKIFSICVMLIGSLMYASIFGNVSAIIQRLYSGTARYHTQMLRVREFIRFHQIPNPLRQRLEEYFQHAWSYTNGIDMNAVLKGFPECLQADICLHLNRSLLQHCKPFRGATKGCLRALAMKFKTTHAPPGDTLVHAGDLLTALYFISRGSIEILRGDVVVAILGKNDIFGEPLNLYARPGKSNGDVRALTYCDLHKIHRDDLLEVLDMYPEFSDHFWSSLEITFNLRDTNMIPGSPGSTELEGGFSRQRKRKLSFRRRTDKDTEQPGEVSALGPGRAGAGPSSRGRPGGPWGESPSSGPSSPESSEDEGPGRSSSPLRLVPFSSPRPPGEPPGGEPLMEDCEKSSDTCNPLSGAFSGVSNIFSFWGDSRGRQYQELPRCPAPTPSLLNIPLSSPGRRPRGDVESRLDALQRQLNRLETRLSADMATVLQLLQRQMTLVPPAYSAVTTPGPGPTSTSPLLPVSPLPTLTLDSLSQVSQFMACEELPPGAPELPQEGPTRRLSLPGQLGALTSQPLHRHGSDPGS
# [11] = target: Potassium channel subfamily K member 9 (Homo sapiens) (UniProt Q9NPC2); test: human KCNK9 potassium channel blockers – cell-based, selectivity assay for Kir2.1 inhibitor project (AID 2329; call rule not given here); settings: KCNK9-expressing cells, ion flux inhibition; at 10 µM; stronger effect = higher value
# [12] = target: Short transient receptor potential channel 4 (Mus musculus) (UniProt Q9QUQ5); test: DAMGO-gated TRPC4 membrane potential modulation – cell-based, second specificity screen, HEK293 TRPC4/mu-opioid, selectivity assay for TRPC6 inhibitor project, confirmation (AID 2776;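 active = compounds whose fluorescence signal differed from control wells by over 3 SD, either direction, in both duplicate plates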); settings: HEK293 TRPC4/MOR, membrane potential dye fluorescence; at 10 µM; stronger effect = higher value; channel activated by saturating DAMGO dose
# Chain of Short transient receptor potential channel 4 (Mus musculus) (Q9QUQ5 whole entry, looked up): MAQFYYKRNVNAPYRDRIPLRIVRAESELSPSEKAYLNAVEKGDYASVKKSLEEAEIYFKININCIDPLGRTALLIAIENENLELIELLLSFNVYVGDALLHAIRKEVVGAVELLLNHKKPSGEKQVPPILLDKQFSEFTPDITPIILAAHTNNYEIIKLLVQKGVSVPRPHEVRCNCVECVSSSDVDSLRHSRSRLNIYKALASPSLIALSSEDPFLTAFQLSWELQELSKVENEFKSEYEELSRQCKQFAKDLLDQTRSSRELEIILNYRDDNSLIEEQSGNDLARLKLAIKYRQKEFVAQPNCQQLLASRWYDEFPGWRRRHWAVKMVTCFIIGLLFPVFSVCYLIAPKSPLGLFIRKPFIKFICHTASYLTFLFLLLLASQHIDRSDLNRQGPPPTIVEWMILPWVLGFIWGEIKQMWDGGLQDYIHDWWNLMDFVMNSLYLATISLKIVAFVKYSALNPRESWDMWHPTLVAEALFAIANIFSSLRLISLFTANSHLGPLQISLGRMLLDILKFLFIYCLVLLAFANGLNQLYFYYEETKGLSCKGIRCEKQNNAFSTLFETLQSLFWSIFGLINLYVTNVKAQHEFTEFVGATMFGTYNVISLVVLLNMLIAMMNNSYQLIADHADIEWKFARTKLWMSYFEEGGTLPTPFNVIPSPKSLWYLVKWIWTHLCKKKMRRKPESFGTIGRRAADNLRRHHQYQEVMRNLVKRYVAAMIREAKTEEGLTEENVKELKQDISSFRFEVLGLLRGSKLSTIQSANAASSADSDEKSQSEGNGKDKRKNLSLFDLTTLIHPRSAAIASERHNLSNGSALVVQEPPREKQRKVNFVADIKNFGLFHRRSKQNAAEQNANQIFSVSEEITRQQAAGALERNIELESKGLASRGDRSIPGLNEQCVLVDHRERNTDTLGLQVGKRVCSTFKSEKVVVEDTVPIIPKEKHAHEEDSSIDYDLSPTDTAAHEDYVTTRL
# [13] = test system: transient receptor potential cation channel C4 (TRPC4), mouse; test: membrane potential change in TRPC4 cells – cell-based, HEK293 TRPC4/mu-opioid, membrane potential dye, selectivity assay for TRPC6 inhibitor project, confirmation (AID 2777;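 active = rise or fall in signal beyond 3 SD of buffer-only wells in both replicate plates, either sign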;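 note: integrated kinetic ratio of fluorescence range over baseline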); settings: membrane potential fluorescence, at 10 µM
# [14] = parental HEK293 depolarization signal interference – cell-based, second counter screen, counter-screen for TRPC6 inhibitor project, confirmation (AID 2779;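 active = membrane potential signal moving either way by over 3 SD of the maximum-effect control, in both duplicate plates, meaning non-specific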); settings: parental HEK293 membrane potential dye fluorescence; at 10 µM; maximal acetylcholine challenge after compound addition
# [15] = nonspecific voltage dye signal in HEK293 – cell-based, parental HEK293, counter-screen for TRPC6 inhibitor project, confirmation (AID 2780;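 active = membrane potential signal shifting up or down by more than 3 SD of buffer-only wells, on both duplicate plates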;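 note: plate controls were buffer EC0 wells for no effect and acetylcholine ECmax wells for full effect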); settings: parental HEK293 membrane potential dye fluorescence; at 10 µM
# [16] = target: Short transient receptor potential channel 6 (Mus musculus) (UniProt Q61143); test: mouse TRPC6 channel activators, confirmation, HEK293 cells, membrane potential dye, duplicate (AID 488961); settings: HEK293-TRPC6 membrane potential dye fluorescence, FDSS; at 10 µM
# Chain of Short transient receptor potential channel 6 (Mus musculus) (Q61143 whole entry, looked up): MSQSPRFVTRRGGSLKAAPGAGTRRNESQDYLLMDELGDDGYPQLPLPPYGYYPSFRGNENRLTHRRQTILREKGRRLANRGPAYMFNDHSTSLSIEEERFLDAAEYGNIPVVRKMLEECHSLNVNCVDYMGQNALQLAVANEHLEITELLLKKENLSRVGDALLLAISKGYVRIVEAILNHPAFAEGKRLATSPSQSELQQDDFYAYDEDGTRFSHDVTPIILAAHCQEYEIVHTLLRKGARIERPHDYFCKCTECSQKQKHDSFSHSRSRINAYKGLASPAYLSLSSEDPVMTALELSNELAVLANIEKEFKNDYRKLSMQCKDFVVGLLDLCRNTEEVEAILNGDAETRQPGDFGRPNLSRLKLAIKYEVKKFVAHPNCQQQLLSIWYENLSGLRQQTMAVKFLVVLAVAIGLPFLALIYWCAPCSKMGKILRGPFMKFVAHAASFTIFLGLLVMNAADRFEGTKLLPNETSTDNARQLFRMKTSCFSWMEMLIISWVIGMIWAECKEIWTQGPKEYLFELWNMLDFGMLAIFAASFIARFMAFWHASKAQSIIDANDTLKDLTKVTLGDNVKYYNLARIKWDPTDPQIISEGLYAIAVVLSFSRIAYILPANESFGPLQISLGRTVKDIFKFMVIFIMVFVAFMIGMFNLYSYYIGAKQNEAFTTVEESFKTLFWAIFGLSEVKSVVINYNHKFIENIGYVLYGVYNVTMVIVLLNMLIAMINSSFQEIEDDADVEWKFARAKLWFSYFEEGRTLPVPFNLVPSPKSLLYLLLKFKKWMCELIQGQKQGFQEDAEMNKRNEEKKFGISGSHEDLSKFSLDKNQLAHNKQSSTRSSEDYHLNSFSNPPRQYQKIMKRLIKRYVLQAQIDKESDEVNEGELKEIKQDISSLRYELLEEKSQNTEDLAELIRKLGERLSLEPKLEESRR
# [17] = nonspecific voltage dye response without TRPC6 – cell-based, parental HEK293, counter-screen for TRPC6 modulator project, confirmation (AID 488924;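 active = membrane potential signal moves up or down beyond 5 SD from buffer-only wells, on both duplicate plates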); settings: parental HEK293, membrane potential dye fluorescence; at 10 µM
# [18] = membrane potential response modulators in host HEK293 cells – cell-based, second counter-screen, parental HEK293, membrane potential dye, counter-screen for TRPC6 modulator project, confirmation (AID 488926;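 active = membrane potential signal drops by more than 5 SD from the mean control signal, in both duplicate plates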;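 note: plate controls were acetylcholine ECmax control wells for no effect and buffer only wells for full effect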); settings: parental HEK293, membrane potential dye fluorescence, at 10 µM, after compound, maximal acetylcholine stimulation; stronger effect = higher value
# [19] = test system: Transient receptor potential cation channel subfamily C member 4 (mouse); test: off-target membrane potential effects via mouse TRPC4 – cell-based, HEK293 TRPC4/mu-opioid, membrane potential dye, selectivity assay for TRPC6 modulator project, confirmation (AID 488927;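 active = membrane potential signal moved up or down beyond 5 SD of buffer control wells, in both duplicate plates, actives on both sides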;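 for percent change from control (negative = decrease, positive = increase): plate controls were assay buffer wells for no effect and DAMGO maximal-effect wells for full effect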); settings: membrane potential fluorescence, at 10 µM
# [20] = test system: TRPC4 (transient receptor potential cation channel C4), mouse; test: DAMGO-evoked mouse TRPC4 response blockade – cell-based, second screen, HEK293 TRPC4/mu-opioid, membrane potential dye, selectivity assay for TRPC6 modulator project, confirmation (AID 488928;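 active = drop in membrane potential signal beyond 5 SD of the control wells in both duplicate plates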;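 note: TRPC4 counter screen for TRPC6 hits run under conditions tuned for TRPC6 not TRPC4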); settings: membrane potential dye fluorescence, at 10 µM, stimulated with maximal-effect DAMGO; stronger effect = higher value
structure (smiles),measurement,setting,value
COc1cc(-n2c(=S)[nH]c3ccc(C)cc3c2=O)c(Cl)cc1Cl,activity increase over 3SD of controls,[1],2.8% (active)
same,activation over 3SD threshold,[2],-13.6%
same,"potentiation, less the hit threshold",[3],1.9% (active)
same,activity over 3SD threshold,[4],-22.9%
same,outcome,[5],inactive
same,activation,[6],182% (active)
same,potentiation,[7],22.5% (active)
same,potentiation,[8],153% (active)
same,outcome,[9],inactive
CCOc1cccc(=NC2CCCCC2)c2c(C)[nH]c(C)c12,inhibition,[10],74% (active)
same,inhibition,[11],48% (active)
same,inhibition,[12],56% (active)
same,"activity change, negative = inhibition",[13],-8.98% (active)
same,signal change vs control,[14],-3.5% (active)
same,membrane potential signal change,[15],-146% (active)
same,outcome,[16],inactive
CC1=CC(=Cc2sc3ccccc3[n+]2C)C=C(C)O1,outcome,[17],inactive
same,inhibition,[18],131% (active)
same,outcome,[19],inactive
same,outcome,[20],inactive
same,outcome,[16],inactive
CN1CCN(c2cc(N3CCNCC3)ccc2[N+](=O)[O-])CC1,membrane potential signal change,[17],-426% (active)
same,inhibition,[18],102% (active)
same,"percent change from control (negative = decrease, positive = increase)",[19],-68% (active)
same,inhibition,[20],66.5% (active)
same,outcome,[16],inactive
CCOP1(=S)Oc2cc3c(cc2C(C(=O)OC)(C(F)(F)F)O1)OCO3 (stereo not given),outcome,[6],inactive
same,outcome,[7],inactive
same,outcome,[8],inactive
same,outcome,[9],inactive

# Reference: PubChem BioAssay
